Test results taken from PubChem BioAssay (EPA / NIEHS).
Where “and” joins values, the source holds several entries; their conditions need not be identical. Equal entries are not always repeated. Records with an inconclusive call do not appear. Calls of active or inactive are those of the source. How the source made its calls, unless noted: active means hit-call score of the fitted dose curve at least 0.9, where 1 is the maximum; inactive means score below 0.9.

Biological target: Cellular tumor antigen p53 (Homo sapiens) (UniProt P04637)
Sequence (P04637 whole entry, looked up): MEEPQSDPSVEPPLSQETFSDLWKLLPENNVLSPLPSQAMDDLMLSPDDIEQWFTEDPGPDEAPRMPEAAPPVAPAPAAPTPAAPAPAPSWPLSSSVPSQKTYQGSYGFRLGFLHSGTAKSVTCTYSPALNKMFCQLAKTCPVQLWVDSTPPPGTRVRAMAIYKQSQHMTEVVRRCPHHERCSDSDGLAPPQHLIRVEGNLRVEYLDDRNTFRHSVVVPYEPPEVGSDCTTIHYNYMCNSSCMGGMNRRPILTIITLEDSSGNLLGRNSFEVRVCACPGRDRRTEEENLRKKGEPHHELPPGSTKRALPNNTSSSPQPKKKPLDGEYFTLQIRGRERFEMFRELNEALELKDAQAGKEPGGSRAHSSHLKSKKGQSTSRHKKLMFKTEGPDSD
Assay: ATG_p53_CIS: Attagene CIS-FACTORIAL HepG2 Assay for human p53 Transcription Factor (AID 2282994)
Settings: HepG2 p53 cis-element reporter, Attagene mRNA; actives raise or lower the signal
Outline: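 In HepG2 cells, reporter transcription units under cis-regulatory promoters were transiently introduced. Following 24 h treatment, RNA was processed to labelled, digested cDNA fragments read by capillary electrophoresis; fitting was bidirectional versus DMSO.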

Compound | outcome | AC50
C#CC1(O)CCCCC1 | inactive | 
O=c1[nH]c(Cl)c(Cl)cc1Cl | inactive | 
CCC(C)c1cc(C(C)(C)C)cc(-n2nc3ccccc3n2)c1O (centres undefined) | inactive | 
[CH3][Sn]([Cl])([Cl])[Cl] | inactive | 
Nc1ccccc1C(=O)OCCc1ccccc1 | inactive | 
N#Cc1cccc(C#N)c1 | inactive | 
O=C(O)CCCc1ccc(N(CCCl)CCCl)cc1 |  | 54.7 µM (active)
Nc1cc(Cl)cc(Cl)c1 | inactive | 
COC(C)(C)CCC[C@H](C)C/C=C/C(C)=C/C(=O)OC(C)C |  | 157 µM (active)
BrCBr | inactive | 
CCc1cccc(C)c1N(C(=O)CCl)[C@@H](C)COC | inactive | 
CC(Cc1ccc(C(C)(C)C)cc1)CN1C[C@@H](C)O[C@@H](C)C1 (some centres undefined) | inactive | 
O=C(O)c1cc[c]([Hg][Cl])cc1 |  | 7.47 µM (active)
O=S(=O)(c1ccccc1)c1ccccc1 | inactive | 
Clc1ccc(-c2ccccc2)cc1 | inactive | 
CN(C)C(=O)C(c1ccccc1)c1ccccc1 | inactive | 
C=CCc1ccc(OC(=O)Cc2ccccc2)c(OC)c1 | inactive | 
O=P(O)(Oc1ccccc1)Oc1ccccc1 | inactive | 
CC1CCCC1.[C-]#[O+].[C-]#[O+].[C-]#[O+].[Mn] | inactive | 
O=C(O)COc1ccccc1 | inactive | 
[Cl][Sb]([Cl])[Cl] |  | 180 µM (active)
Cc1ccc(N(SC(F)(Cl)Cl)S(=O)(=O)N(C)C)cc1 | inactive | 
CC1(C)CC(=O)CC(C)(C)N1[O] | inactive | 
SCc1ccco1 | inactive | 
O=CNC(N1CCN(C(NC=O)C(Cl)(Cl)Cl)CC1)C(Cl)(Cl)Cl (centres undefined) |  | 148 µM (active)
Oc1cc(Cl)ccc1Cl | inactive | 
O=[N+]([O-])c1cc(C(F)(F)F)c(Cl)c([N+](=O)[O-])c1Cl | inactive | 
C[C@]12CCC(=O)C(O)=C1CC[C@@H]1[C@@H]2CC[C@]2(C)C(=O)CC[C@@H]12 | inactive | 
CSc1nc(N=[N+]=[N-])nc(NC(C)C)n1 | inactive | 

Read-out: not listed separately
Assay: BSK_3C_TissueFactor: BioMAP Diversity Plus: 3C Assay for Tissue Factor Biomarker Activity (AID 2282997)
Settings: BioMAP 3C HUVEC, tissue factor biomarker readout; actives raise or lower the signal
Outline: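 After a 24 h chemical exposure of primary human umbilical vein endothelial cells, Tissue Factor levels were quantified by ELISA.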

Compound | AC50 | outcome
Nc1ccc(-c2ccc(N)c(N)c2)cc1N | 5.26 µM (active) | 
O=c1[nH]c(Cl)c(Cl)cc1Cl |  | inactive
O=C(O)CCCc1ccc(N(CCCl)CCCl)cc1 | 20 µM (active) and 12.3 µM (active) | 
COC(C)(C)CCC[C@H](C)C/C=C/C(C)=C/C(=O)OC(C)C | 20 µM (active) | 
O=P1(NCCCl)OCCCN1CCCl (centres undefined) |  | inactive
O=S(=O)(c1ccccc1)c1ccccc1 |  | inactive
Clc1ccc(-c2ccccc2)cc1 |  | inactive
Oc1cc(Cl)ccc1Cl |  | inactive

Read-out: not listed separately
Assay: BSK_3C_uPAR: BioMAP Diversity Plus: 3C Assay for Urokinase-type plasminogen activator receptor (uPAR) Biomarker Activity (AID 2282998)
Settings: BioMAP 3C HUVEC, uPAR biomarker ELISA; actives raise or lower the signal
Outline: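 Endothelial primary cells of human umbilical vein origin received test chemical; 24 h later uPAR was assayed by ELISA. Fitting was bidirectional, DMSO as negative control.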

Compound | outcome | AC50
Nc1ccc(-c2ccc(N)c(N)c2)cc1N | inactive | 
O=c1[nH]c(Cl)c(Cl)cc1Cl | inactive | 
O=C(O)CCCc1ccc(N(CCCl)CCCl)cc1 |  | 20 µM (active) and 16.3 µM (active)
COC(C)(C)CCC[C@H](C)C/C=C/C(C)=C/C(=O)OC(C)C |  | 33.5 µM (active)
O=P1(NCCCl)OCCCN1CCCl (centres undefined) | inactive | 
O=S(=O)(c1ccccc1)c1ccccc1 | inactive | 
Clc1ccc(-c2ccccc2)cc1 | inactive | 
Oc1cc(Cl)ccc1Cl | inactive | 

Read-out: not listed separately
Assay: BSK_3C_VCAM1: BioMAP Diversity Plus: 3C Assay for Vascular cell adhesion molecule 1 (VCAM1) Biomarker Activity (AID 2282999)
Settings: BioMAP 3C HUVEC, VCAM1 ELISA, cytokine-stimulated; actives raise or lower the signal
Outline: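 HUVEC primary cells, 24 h compound exposure; VCAM-1 by ELISA; gain/loss of signal fitted bidirectionally vs DMSO baseline.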

Compound | outcome | AC50
Nc1ccc(-c2ccc(N)c(N)c2)cc1N | inactive | 
O=c1[nH]c(Cl)c(Cl)cc1Cl | inactive | 
O=C(O)CCCc1ccc(N(CCCl)CCCl)cc1 |  | 31.8 µM (active) and 28.7 µM (active)
COC(C)(C)CCC[C@H](C)C/C=C/C(C)=C/C(=O)OC(C)C |  | 28.8 µM (active)
O=P1(NCCCl)OCCCN1CCCl (centres undefined) | inactive | 
O=S(=O)(c1ccccc1)c1ccccc1 | inactive | 
Clc1ccc(-c2ccccc2)cc1 | inactive | 
Oc1cc(Cl)ccc1Cl | inactive | 

Read-out: not listed separately
Assay: BSK_4H_Eotaxin3: BioMAP Diversity Plus: 4H Assay for Eotaxin 3 Biomarker Activity (AID 2283000);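 on outcome: CCL26 protein level quantified by ELISA in parallel with SRB cytotoxicity check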
Settings: primary human endothelial cells (HUVEC); actives raise or lower the signal
Outline: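 Chemicals were added to human umbilical vein endothelium cultures, and Eotaxin-3 was quantified by ELISA at 24 h. Values were derived by bidirectional fitting with DMSO serving as negative control and activity baseline.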

Compound | outcome | AC50
Nc1ccc(-c2ccc(N)c(N)c2)cc1N | inactive | 
O=c1[nH]c(Cl)c(Cl)cc1Cl | inactive | 
O=C(O)CCCc1ccc(N(CCCl)CCCl)cc1 |  | 26.3 µM (active) and 20 µM (active)
COC(C)(C)CCC[C@H](C)C/C=C/C(C)=C/C(=O)OC(C)C |  | 29.4 µM (active)
O=P1(NCCCl)OCCCN1CCCl (centres undefined) | inactive | 
O=S(=O)(c1ccccc1)c1ccccc1 | inactive | 
Clc1ccc(-c2ccccc2)cc1 |  | 30.5 µM (active)
Oc1cc(Cl)ccc1Cl | inactive | 

Biological target: human Peroxisome Proliferator-activated Receptor alpha (PPARa), PPARA (gene 5465) (UniProt Q07869)
Sequence (Q07869 whole entry, looked up): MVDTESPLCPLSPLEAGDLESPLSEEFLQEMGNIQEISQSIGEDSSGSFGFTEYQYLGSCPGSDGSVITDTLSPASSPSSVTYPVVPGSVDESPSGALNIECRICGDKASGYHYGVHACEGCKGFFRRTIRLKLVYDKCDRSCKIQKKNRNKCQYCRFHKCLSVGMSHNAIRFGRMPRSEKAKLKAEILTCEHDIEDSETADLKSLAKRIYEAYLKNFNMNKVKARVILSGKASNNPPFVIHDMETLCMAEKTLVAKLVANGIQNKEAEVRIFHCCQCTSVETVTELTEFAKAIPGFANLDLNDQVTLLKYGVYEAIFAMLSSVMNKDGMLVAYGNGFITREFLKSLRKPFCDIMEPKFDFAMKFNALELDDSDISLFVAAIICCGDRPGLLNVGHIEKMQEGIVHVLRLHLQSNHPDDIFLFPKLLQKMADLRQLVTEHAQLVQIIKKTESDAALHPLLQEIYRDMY
Assay: ATG_PPARa_TRANS: Attagene TRANS-FACTORIAL HepG2 Assay for human Peroxisome Proliferator-activated Receptor alpha (PPARa) (AID 2283001; active means hit-call score of the fitted dose curve at least 0.9, where 1 is the maximum;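 on AC50: potency for gain of reporter signal over DMSO so agonist or activator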)
Settings: not given
Outline: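 Transient HepG2 transfection, GAL4-UAS reporters, NR-Gal4 chimeras; 24 h compound exposure. Readout: reporter transcripts by RT-PCR, 6-FAM primer extension, HpaI digest, capillary electrophoresis. Positive direction vs DMSO baseline.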

Compound | outcome | AC50
Nc1ccc(-c2ccc(N)c(N)c2)cc1N | inactive | 
O=c1[nH]c(Cl)c(Cl)cc1Cl | inactive | 
Nc1c(Cl)c(Cl)c(Cl)c(Cl)c1Cl | inactive | 
COC(=O)c1ccccc1S(=O)(=O)NC(=O)Nc1nc(C)cc(C)n1 | inactive | 
Nc1ccccc1C(=O)OCCc1ccccc1 | inactive | 
N#Cc1cccc(C#N)c1 | inactive | 
O=C(O)CCCc1ccc(N(CCCl)CCCl)cc1 | inactive | 
Nc1cc(Cl)cc(Cl)c1 | inactive | 
COC(C)(C)CCC[C@H](C)C/C=C/C(C)=C/C(=O)OC(C)C | inactive | 
O=P1(NCCCl)OCCCN1CCCl (centres undefined) | inactive | 
CC(Cc1ccc(C(C)(C)C)cc1)CN1C[C@@H](C)O[C@@H](C)C1 (some centres undefined) | inactive | 
CN(C)C(=O)C(c1ccccc1)c1ccccc1 | inactive | 
O=P(O)(Oc1ccccc1)Oc1ccccc1 | inactive | 
CC1CCCC1.[C-]#[O+].[C-]#[O+].[C-]#[O+].[Mn] | inactive | 
O=C(O)COc1ccccc1 | inactive | 
SCc1ccco1 |  | 33 µM (active)
Oc1cc(Cl)ccc1Cl | inactive | 
O=[N+]([O-])c1cc(C(F)(F)F)c(Cl)c([N+](=O)[O-])c1Cl |  | 52.5 µM (active)
